According to PubChem BioAssay:
Entries with a potency or affinity are not part of this list. Activity calls are given as the source filed them. Cut-off not given; nearly all actives show IC50 up to about 0.91 µM.

What follows are compounds tested against Calcium-dependent protein kinase 4 (Plasmodium falciparum (isolate 3D7)) (UniProt Q8IBS5) (assay: PfCDPK4 kinase inhibitors, biochemical, TCAMS library (AID 1159588)). Details: recombinant PfCDPK4, Kinase-Glo ATP depletion luminescence.
Sequence of Calcium-dependent protein kinase 4 (Plasmodium falciparum (isolate 3D7)) (Q8IBS5 whole entry, looked up): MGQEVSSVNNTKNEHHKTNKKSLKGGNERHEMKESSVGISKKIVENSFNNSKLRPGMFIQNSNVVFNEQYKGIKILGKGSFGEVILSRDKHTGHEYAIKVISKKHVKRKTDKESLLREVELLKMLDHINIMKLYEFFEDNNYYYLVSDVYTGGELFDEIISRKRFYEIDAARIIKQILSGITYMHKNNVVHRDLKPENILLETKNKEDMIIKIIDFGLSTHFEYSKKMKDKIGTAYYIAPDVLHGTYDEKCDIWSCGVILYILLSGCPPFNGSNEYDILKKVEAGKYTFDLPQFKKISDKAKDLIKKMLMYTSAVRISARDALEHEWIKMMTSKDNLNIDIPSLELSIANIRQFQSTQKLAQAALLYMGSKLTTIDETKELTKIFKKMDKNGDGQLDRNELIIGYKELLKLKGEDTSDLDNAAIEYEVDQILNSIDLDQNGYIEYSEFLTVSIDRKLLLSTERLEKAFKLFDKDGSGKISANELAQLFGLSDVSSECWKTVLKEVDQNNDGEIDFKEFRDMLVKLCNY

outcome, inactive:
CCn1c(Cc2ccccc2)nnc1SCC(=O)N1c2ccccc2Sc2ccccc21
CCCc1ccc(S(=O)(=O)NC2CCN(c3ccnc(Nc4ccc(OC)cc4)n3)C2)cc1 (stereo not given)
CCc1cc2c(O)c([N+](=O)[O-])c(=O)oc2cc1OCCCCCOc1cc2oc(=O)c([N+](=O)[O-])c(O)c2cc1CC
CCCCOc1ccc(C(O)C(CN2CCCCC2)c2ccccc2)cc1 (stereo not given)
O=C(Cc1cccs1)NCC(c1ccccc1Cl)c1c[nH]c2ccccc12 (stereo not given)
O=C(Nc1ccc(OC2CCN(Cc3ccc(F)cc3)CC2)cc1)c1cccs1
Cc1cc(C(F)(F)F)n2nc(C(=O)N(Cc3cncn3Cc3cccc(F)c3)CC3CC3)cc2n1
O=C(/C=C/c1ccc(Cl)c(Cl)c1)NCCCCCN1CCCN(C(=O)Nc2ccc(F)c(Cl)c2)CC1
COc1ccc(CN2CCC(NCc3cccc(C(F)(F)F)c3)CC2)cc1
Cc1cccc2[nH]c(-c3cccc(-c4cccc(NC(=O)C5CC(=O)Nc6ccccc65)c4)c3)nc12 (stereo not given)
COc1ccc2ccccc2c1C=NNc1ccnc2cc(Cl)ccc12
Cc1nn(-c2ccc(Cl)cc2)c2[nH]c(CN3CCN(c4cccc(Cl)c4)CC3)cc(=O)c12
O=C(Nc1cccc(CN2CCCN(Cc3ccc(O)cc3)CC2)c1)c1cc(F)cc(F)c1
CC(C)N(CCOc1ccc2c(c1)N(C(=O)Nc1cc(Br)cc(C(F)(F)F)c1)CC2)C(C)C
Cc1ccc2cc(NC(=O)CCCCCCCON3C(N)=NC(N)=NC34CCCCC4)ccc2n1
CCOc1ccc(-c2cc3nc(C4CCNCC4)c(C(=O)Nc4ccc(C)cc4Cl)cn3n2)cc1
COc1ccccc1CNc1nc(Nc2ccccc2C)nc2ccccc12
O=C(/C=C/c1ccccc1)N1CCOC(CCN2CCC(c3ccccc3)CC2)(c2ccc(Cl)c(Cl)c2)C1 (stereo not given)
COCCCNc1sc(S(=O)(=O)c2ccccc2)nc1S(=O)(=O)c1ccc(Cl)cc1
CC(C)c1ccc(NC(=O)c2ccc(C(=O)NCC3CCN(CC4CCCCC4)CC3)cc2)cc1
CCOC(=O)C(NC(=O)c1ccc([N+](=O)[O-])o1)C(C)C (stereo not given)
O=C(Nc1cccc(OCCN2CCCC2)c1)Nc1ccc(Cl)c(Cl)c1
COc1ccc2ccccc2c1CNCC1CCN(CC2CCCCC2)CC1
COc1cc2c(cc1S(=O)(=O)c1ccc(NC(=O)Nc3ccc(F)cc3)cc1)CCN(C)CC2
CCNc1cc(C(=O)N[C@@H](Cc2ccoc2)[C@H](O)CNC(C)CCCC(C)C)cc(N2CCCCS2(=O)=O)c1 (stereo not given in full)
O=c1cc(NCCC(CNCc2ccc(Br)o2)NCc2cc(Br)cc(Br)c2)[nH]c2ccccc12 (stereo not given)
CCNc1cc(C(=O)N[C@@H](Cc2ccccc2)[C@H](O)CNC(C)(C)CC(C)(C)C)c(F)c(N2CCCCS2(=O)=O)c1
CS(=O)(=O)c1ccc(CCNCc2ccc(-c3ccc(CN(C(=O)C4CC(=O)c5ccccc54)C4CCN(Cc5ccccc5)CC4)cc3)nc2)cc1 (stereo not given)
O=C(NC1CCCCC1)N(Cc1ccc(-c2ccc(CNC3CCCC3)cc2)cc1)C1CCN(Cc2ccccc2)CC1
CCCCCCCCc1[nH]c(C)c(Br)c(=O)c1Br
O=C1C[C@@H]([S@@](=O)Cc2nccs2)N1CCOCCCCCCc1ccc(Cl)cc1
Cc1ccc2[nH]c3c(NCCCN4CCOCC4)ncnc3c2c1
c1ccc2c(c1)CN(Cc1cc3ccccc3[nH]1)CC1(CCN(Cc3c[nH]c4cnccc34)CC1)O2
CC1(C)N=C(N)N=C(N)N1OCCCc1cc(Cl)c(Cl)cc1Cl
O=C(NCc1ccc2c(c1)OCO2)c1nn(CCN2CCC(N3CCCC3)CC2)cc1-c1ccc(Cl)c(Cl)c1
COc1ccc(N(c2nc(-c3cc(Cl)ccc3Cl)cs2)C2CCNC2)cc1 (stereo not given)
O=S(=O)(c1cc(Cl)sc1Cl)N(CCC(O)(C(F)(F)F)C(F)(F)F)Cc1cccc(O)c1
CC1CCC2(CC1)N=C(N)N=C(N)N2OCc1cc2ccccc2c2ccccc12 (stereo not given)
Cc1ccccc1CCNC(=O)c1cnc(N2CCN(c3ccncc3)CC2)c(Cl)c1
CCCN(CCC)CCOc1ccc(C(O)(C#CC(O)(c2ccc(OCCN(CCC)CCC)cc2)c2cccc(Cl)c2)c2cccc(Cl)c2)cc1 (stereo not given)
